Compound activity deposited in PubChem by Small Molecule Screening Facility, UW Madison.
The entries come from a sample that favours hits as a whole.
RMI FANCM FP = disruptors of RMI1/RMI2 association with MM2 peptide – biochemical, fluorescence polarization, human, primary screen; FP signal (polarization) at 33 µM; AID 1159607, 2016; 70,000 tested, 0.58% active; RMI core complex with F-MM2 peptide; active compounds read low; RMI core complex (RMI1/RMI2) binding to FANCM MM2 peptide, human; in the data active = FP signal below about 40
Numbers without * were called inactive.

SMILES	RMI FANCM FP
Cn1c(C2CCCN(S(C)(=O)=O)C2)nn(CC(=O)Nc2ccc3c(c2)OCO3)c1=O (stereo unspecified)	63
O=C(CSc1nnc2ccc3ccccc3n12)c1ccc(Cl)c(Cl)c1	83
CCc1ccc(S(=O)(=O)c2cn(Cc3cccc(Cl)c3)c3ccc(OC)cc3c2=O)cc1	62
COc1ccc(S(=O)(=O)Nc2cc(-c3c(O)ccc4ccccc34)c(O)c3ccccc23)cc1	58
CCN1CCc2c(sc(NC(=O)CCS(=O)(=O)c3ccc(F)cc3)c2C(N)=O)C1	37*
S=c1[nH]nc(-c2ccncc2)n1/N=C\c1cn(-c2ccccc2)nc1-c1cccs1	56
COc1cc(OC)cc(C(=O)NCC2CCN(Cc3ccccc3)CC2)c1	77
COc1ccc2nc(-c3ccc(OC)c(NC(=O)c4ccccc4C)c3)cn2n1	73
Cc1[nH]c(=O)[nH]c(=O)c1CCc1nnc(SCC(=O)Nc2nccs2)o1	62
Cc1ccc(S(=O)(=O)n2cc(C(C#N)N3CCOCC3)c3ccccc32)cc1 (stereo unspecified)	71
COc1ccc(Cl)cc1S(=O)(=O)N1CCN(c2ccc(-c3ccncc3)nn2)CC1	27*
Cc1ccc(-c2ccc(/C=C(\C#N)c3nc4ccccc4s3)o2)c([N+](=O)[O-])c1	60
CCn1ccnc1N1CCN(C(=O)c2ccc(C(C)(C)C)cc2)CC1	63
O=C(O)c1nc2nccnc2cc1Br	17*
Cc1ccc(C)c(S(=O)(=O)N=C2C=C(Br)C(=O)c3ccccc32)c1	-1*
CCCN(CCC)S(=O)(=O)c1ccc(C(=O)N/N=C\c2ccc(OC)c(OC)c2)cc1	52
CCCCOc1ccc(C(=O)NCc2ccsc2)cc1	68
NC(=O)c1ccccc1NC(=O)Cc1csc(Nc2cccc(C(F)(F)F)c2)n1	66
N/C(CC(=O)Nc1ccc(F)c(F)c1F)=N/O	35*
N#Cc1ccc(Cl)nn1	65
c1csc(-c2ccn[nH]2)c1	55
Cc1cc(C(=O)N2CCN(C3c4ccccc4-c4ccccc43)CC2)c(C)o1	47
CCCN1CCCc2cc(CCNS(=O)(=O)c3cccc(F)c3)ccc21	17*
CN(C1CC1)S(=O)(=O)c1ccc(C(=O)Nc2nnc(Cc3cccs3)o2)cc1	69
C/C(=N\NC(=O)c1cc(-c2ccc3c4c(cccc24)CC3)n[nH]1)c1ccncc1	61
SMILES	RMI FANCM FP
COc1ccc(Cc2nnc(C3CCN(C(=O)C4CCCC4)CC3)s2)cc1	59
O=C(c1ccccc1)c1ccc2c3c(cccc13)CC2	62
O=C(O)c1cccc2c1-c1ccc(I)cc1C2	54
O=C(Nc1ccc(Cl)cc1)Nc1ccc(OCC(O)CN2CCCCC2)cc1 (stereo unspecified)	61
Cc1cc2cc(CNC(=O)c3ccccc3Br)ccc2n1C	55
Cn1c(SCCCC(=O)Nc2ccc(S(N)(=O)=O)cc2)nc2sc3c(c2c1=O)CCCC3	65
O=C1C=CC(=NS(=O)(=O)c2ccc3ccccc3c2)C=C1	37
O=C(O[C@@H]1Cc2c(O)cc(O)cc2O[C@@H]1c1cc(O)c(=O)c2c(O)c(O)cc([C@H]3Oc4cc(O)cc(O)c4C[C@H]3O)c2c1)c1cc(O)c(O)c(O)c1	46
COc1cccc(C(=O)Nc2cc(-c3ccco3)nn2-c2nc(C)c(C)c(=O)[nH]2)c1OC	56
O=C1CS/C(=N\N=C2\NC(=O)C(CC(=O)c3ccc(F)cc3)S2)N1 (stereo unspecified)	62
COc1ccc(NC(=O)CO)cc1	68
COc1ccc(CCNC(=O)CCc2c(C)nn(-c3nc(C)cc(=O)[nH]3)c2C)cc1OC	65
Oc1ccc(Cl)cc1C=Nc1cccc(C(F)(F)F)c1	50
N/C(COc1ccc(Cl)cc1Cl)=N/OC(=O)c1ccccc1	52
O=C1c2cccc3c(O)ccc(c23)C(=O)N1Cc1cccnc1	-61
NS(=O)(=O)c1ccc(CCNC(=O)Cc2csc(SCc3ccc(Cl)cc3)n2)cc1	55
CCN1CCCc2cc(CCNC(=O)c3ccc(OC(C)C)cc3)ccc21	20*
COc1cc(C(=O)Oc2c(Cl)cc(Cl)cc2C=Nc2cc(C)c(C)cc2C)cc(OC)c1OC	97
Cn1c(=O)c2cc(C(=O)Nc3ccc(C(F)(F)F)cc3)sc2n(C)c1=O	64
COc1ccc2c(CC(=O)Nc3ccccc3C(N)=O)cc(=O)oc2c1	66
O=C(N/N=C\c1ccc(O)cc1)c1cc[n+]([O-])cc1	87
O=S(=O)(NCC1CCN(Cc2ccccc2)CC1)c1ccccc1	73
Cn1cccc1C(CNC(=O)COc1ccc(Cl)cc1Cl)N1CCCC1 (stereo unspecified)	61
O=C(NCc1ccccn1)Nc1c[nH]c2ccccc12	25*
O=C(O)c1ccccc1C(=O)N1CCN(C2c3ccccc3-c3ccccc32)CC1	32*
COc1cccc(CCNC(=O)C(=O)Nc2cccc(OC)c2)c1	65
NC(=O)C1Cc2ccccc2N1C(=O)CCCN1C(=O)c2ccccc2C1=O (stereo unspecified)	51
Cc1nc(-c2ccnc(=S)[nH]2)cs1	57
CCOC(=O)C(=O)Nc1c(C)nc2ccc(C)cn2c1=O	55
